The values below come from PubChem BioAssay (EPA / NIEHS).

Values joined by “and” are separate entries in the source; they are usually repeats but may differ in a detail not shown here. Equal values may be shown once. Some compounds were tested as several samples or in several runs, with calls that do not always agree. Active and inactive are the calls of the source. How the source made its calls: active means hit-call score of the fitted dose curve at least 0.9, where 1 is the maximum; inactive means score below 0.9.

The assay can be described thus: APR_HepG2_CellLoss_72hr: Apredica 72-hour HepG2 Assay for Cell Loss (AID 2282915). Conditions: high-content imaging. The method, then: APR_HepG2_72hr is a cell-based, multiplexed-readout assay that uses HepG2, a human liver cell line, with measurements taken at 72 hours after chemical dosing in a 384-well plate.APR_HepG2_CellLoss_72hr is one of 10 assay component(s) measured or calculated from the APR_HepG2_72hr assay. It is designed to make measurements of cell number, a form of viability reporter, as detected with fluorescence intensity signals by HCS Fluorescent Imaging technology.Data from the assay component APR_HepG2_CellLoss_72hr was analyzed into 1 assay endpoint. This assay endpoint, APR_HepG2_CellLoss_72hr, was analyzed with bidirectional fitting relative to DMSO as the negative control and baseline of activity. Using a type of viability reporter, measures of all nuclear dna for gain or loss-of-signal activity can be used to understand the viability at the cellular-level. Furthermore, this assay endpoint can be referred to as a secondary readout, because this assay has produced multiple assay endpoints where this one serves a viability function. To generalize the intended target to other relatable targets, this assay endpoint is annotated to the cell cycle intended target family, where the subfamily is proliferation.
Cells were treated with dimethyl sulfoxide (DMSO) as a solvent control at a final concentration of 0.5% v/v or with compounds in DMSO with a resulting final DMSO concentration of 0.5% v/v. Compound treatment was done at concentrations of 0.39, 0.78, 1.56, 3.12, 6.24, 12.5, 25, 50, 100, and 200 uM in duplicate on each plate. Cells were treated with compounds for 1, 24, or 72 hr. Carbonyl […] m-chloro-phenylhydrazone (CCCP) and taxol were used as positive controls for mitochondrial function and cytoskeletal stability, respectively; DMSO served as the negative control for this experiment. Cells were fixed by the direct addition of 50 uL formaldehyde in Hank's Balanced Salt Solution (HBSS) to a final concentration of 3.7%. After incubation in the fixation medium for 30 min at room temperature (293-298 K), cells were rinsed twice with HBSS and treated with cell permeabilization buffer (16 uL of 0.5% Triton X-100) for 10 min at room temperature (293-298 K) before labeling. For mitochondrial membrane potential and mitochondrial measurements, pre-fixed cells were incubated with 50 uL of MitoTracker Red CMXRos (Invitrogen) at a concentration of 250 nM for 30 min before fixation. In the remaining cases, post-fixed cells were labeled by incubation with a multiplexed mixture of primary antibodies in HBSS for 60 min at room temperature (293-298 K) to detect immunoreactivity of c-Jun (1:500), phospho-histone H3 (1:100), phospho-histone H2A.x (1:200), p53 (1:400), alpha-tubulin (1:200) and Hoechst 33342 (2 ug/mL). Cells were labeled for multiplexed imaging on two separate plates: a) Hoechst 33342, MitoTracker Red, phospho-histone H3, and alpha-tubulin, and b) Hoechst 33342, phospho-histone H2A.x, and c-Jun. A final rinse with HBSS (50 uL) was performed before analysis. The primary and secondary antibodies for the proteins were phospho-histone H3 (rabbit anti-phospho-histone H3 and FITC-donkey anti-rabbit IgG), phospho-histone H2A.x (mouse anti-phospho-histone H2A.x and FITC-donkey anti-mouse IgG), c-Jun (rabbit anti-phospho-c-Jun and Cy3-donkey anti-rabbit IgG), p53 (sheep anti-p53 and Cy5-donkey anti-sheep IgG), alpha-tubulin (mouse anti-alpha-tubulin and Cy5-donkey anti-mouse IgG). These antibodies are available as the CellCiphr HepG2 assay kit (Millipore).Digital images of each well were captured using a Cellomics ArrayScan VTI (Thermo Scientific Cellomics) (0.8 NA objective, 0.63x optical coupler, and XF-93 filter set) at 20x magnification. The images were acquired using the autofocus feature of the ArrayScan instrument, which entails the following steps. First, the camera focuses on channel 1 (Hoechst 33342), where nuclei are identified. Second, a Z offset of 1 um is used for capturing mitochondria (MitoTracker Red). […]
Consider `CC1(C)C(C=C(Cl)Cl)C1C(=O)OC(C#N)c1ccc(F)c(Oc2ccccc2)c1` (stereo not given), for which the call was inactive.

With `O=[N+]([O-])/N=C1\NCCN1Cc1ccc(Cl)nc1`, the compound was called inactive.

As for `O=C(O)COc1ccc(Cl)cc1Cl`, the outcome was inactive.

In the case of `COP(=S)(OC)Oc1ccc([N+](=O)[O-])cc1`, the compound was called inactive.

A word on the AC50: it is the concentration giving half of the maximal activity seen. Regarding `CCOC1Oc2ccc(OS(C)(=O)=O)cc2C1(C)C` (stereo not given), the AC50 was 46.1 µM (active).

In the case of `O=C(O)CCCOc1ccc(Cl)cc1Cl`, the compound was called inactive.

With `CCC(C)Nc1c([N+](=O)[O-])cc(C(C)(C)C)cc1[N+](=O)[O-]` (stereo not given), the AC50 is 64.9 µM (active).

As to `CNC(=O)Oc1ccccc1OC(C)C`, the result was inactive.

Turning to `CC[C@H](C)[C@H]1O[C@]2(C=C[C@@H]1C)C[C@@H]1C[C@@H](C/C=C(\C)[C@@H](O[C@H]3C[C@H](OC)[C@@H](O[C@H]4C[C@H](OC)[C@@H](O)[C@H](C)O4)[C@H](C)O3)[C@@H](C)/C=C/C=C3\CO[C@@H]4[C@H](O)C(C)=C[C@@H](C(=O)O1)[C@]34O)O2` (tested in a mixture with another compound), the call was inactive.

Take `COC(=O)c1ccccc1S(=O)(=O)NC(=O)Nc1nc(C)nc(OC)n1`: the compound was classed as inactive.

`O=C(O)C(F)(F)C(F)(F)C(F)(F)C(F)(F)C(F)(F)C(F)(F)C(F)(F)F`: the AC50 was 108 µM (active) and the compound was called inactive.

Turning to `CC(C)(C)C(O)C(Oc1ccc(Cl)cc1)n1cncn1` (stereo not given), the compound was called inactive; the AC50 was 90.5 µM (active) and 96.3 µM (active) and 36.1 µM (active).

On to `COc1nn(CSP(=S)(OC)OC)c(=O)s1`, for which the call was inactive.

Regarding `COP(=S)(OC)Oc1ccc(SC)c(C)c1`, the call was inactive.

For the compound `OCCOc1ccccc1`, the compound was classed as inactive.

On to `ClC1C(Cl)C(Cl)C(Cl)C(Cl)C1Cl` (stereo not given), for which the call was inactive and the AC50 is 57.2 µM (active).

For the compound `N#CN`, the call was inactive.

In the case of `CCS(=O)(=O)c1cccnc1S(=O)(=O)NC(=O)Nc1nc(OC)cc(OC)n1`, the result was inactive.

Take `CCC(C)(C)C(=O)OC1=C(c2ccc(Cl)cc2Cl)C(=O)OC12CCCCC2`: the AC50 is 133 µM (active).

`CCC(C)(NC(=O)c1cc(Cl)c(C)c(Cl)c1)C(=O)CCl` (stereo not given): the call was inactive.

Regarding `CCN(CC)C(=O)SCc1ccc(Cl)cc1`, the result was inactive.

Take `CCOCN(C(=O)CCl)c1c(C)cccc1CC`: the AC50 is 9.99 µM (active).

Regarding `[2H]C1([2H])[n+]2ccccc2-c2cccc[n+]2C1([2H])[2H]`, the concentration at half-maximal activity (AC50) was 35.1 µM (active).

On to `C[C@H]1[C@H](c2ccc(Cl)cc2)SC(=O)N1C(=O)NC1CCCCC1`, for which the AC50 was 33.5 µM (active).

As to `CCOc1nc(NC)nc(NC(=O)NS(=O)(=O)c2ccccc2C(=O)OC)n1`, the compound was called inactive.

Regarding `CNC(=O)CSP(=S)(OC)OC`, the result was inactive.

Regarding `CN1CSC(=S)N(C)C1`, the AC50 is 21.9 µM (active).

Turning to `Cc1[nH]c(=O)n(C(C)(C)C)c(=O)c1Cl`, the compound was classed as inactive.

On to `Oc1cc(Cl)ccc1Oc1ccc(Cl)cc1Cl`, for which the AC50 is 35.3 µM (active) and 26.9 µM (active) and 67 µM (active).

Take `N#Cc1c(Cl)c(Cl)c(Cl)c(C#N)c1Cl`: the concentration at half-maximal activity (AC50) is 0.452 µM (active).

Take `CC(C)N(C(=O)COc1nnc(C(F)(F)F)s1)c1ccc(F)cc1`: the AC50 is 37.6 µM (active).

As for `CCCN(CCC)c1c([N+](=O)[O-])cc(C(F)(F)F)cc1[N+](=O)[O-]`, the AC50 was 109 µM (active).

For `Oc1ccc(Cl)cc1Cc1ccccc1`, the AC50 is 70 µM (active) [middle of 6 runs] and the outcome was inactive.

On to `O=[N+]([O-])c1c(Cl)c(Cl)c(Cl)c(Cl)c1Cl`, for which the compound was classed as inactive.

Take `COP(=O)(OC)OC=C(Cl)Cl`: the AC50 is 78 µM (active).

For the compound `COC(=O)c1ccccc1CS(=O)(=O)NC(=O)Nc1nc(OC)cc(OC)n1`, the outcome was inactive.
